Experimental data reported in PubChem BioAssay (EPA / NIEHS).
Inconclusive results are not listed. The source made the active and inactive calls. The calls were made as follows: active = hit-call score of the fitted dose curve at least 0.9, where 1 is the maximum; inconclusive = response in the unintended direction; inactive = score below 0.9.

Target: zebrafish Thyroid Hormone Receptor alpha (TRa), thraa (gene 30670) (UniProt Q98867)
Assay: ATG_zfTRa_XSP1: Attagene TRANS-FACTORIAL Multi-Species (XSP1) HepG2 Assay for zebrafish Thyroid Hormone Receptor alpha (TRa) (AID 2283807)
Procedure: ATG_XSP1_multi-species_TRANS is a cell-based, multiplexed assay created by modifying the existing Attagene TRANS-FACTORIAL system to include a panel of nuclear receptors from some or all the following species: human (Homo sapiens), mouse (Mus musculus), frog (Xenopus laevis), zebrafish (Danio rerio), chicken (Gallus gallus), and turtle (Chrysemys picta). The ECOTOX-FACTORIAL format uses HepG2, a human liver cell line, with measurements taken at 24 hours after chemical dosing in a 24-well plate. Xsp1 included 3 nM 6-alpha-fluorotestosterone to partially stimulate the androgen receptor.ATG_zfTRa_XSP1 is one of 29 assay components measured or calculated from the ATG_XSP1_multi-species_TRANS assay. It is designed to make measurements of mRNA induction, a form of inducible reporter, as detected with fluorescence intensity signals by Reverse transcription polymerase chain reaction (RT-PCR) and Capillary electrophoresis technology.The assay endpoint ATG_zfTRa_XSP1 was analyzed in the positive analysis fitting direction relative to DMSO as the negative control and baseline of activity. Using a type of inducible reporter, measures of mRNA for gain-of-signal activity can be used to understand the reporter gene at the transcription factor-level as they relate to the gene TR. Furthermore, this assay endpoint can be referred to as a primary readout, because this assay has produced multiple assay endpoints where this one serves a reporter gene function. […]
Human liver HepG2 cells are transiently transfected with multiple reporter transcription units (MRTUs) in 6-well plates using FuGene 6 reagent (Roche; 3 ml FuGene/1 mg DNA). […] A major difference between the CIS and TRANS system is that in CIS activities of endogenous TFs are measured, whereas the TRANS assay evaluates changes in activities of exogenous, chimeric NR-Gal4 proteins. […] The fragments were purified using Qiaquick PCR columns (Qiagen), analyzed on an ABI 3130xL genetic analyzer (Applied Biosystems) with peak positions identified by using a set of X-rhodamine (ROX)-labeled MapMarker1000 molecular weight standards (BioVentures). […]

zebrafish Thyroid Hormone Receptor alpha (TRa), thraa (gene 30670), sequence (Q98867 whole entry, looked up): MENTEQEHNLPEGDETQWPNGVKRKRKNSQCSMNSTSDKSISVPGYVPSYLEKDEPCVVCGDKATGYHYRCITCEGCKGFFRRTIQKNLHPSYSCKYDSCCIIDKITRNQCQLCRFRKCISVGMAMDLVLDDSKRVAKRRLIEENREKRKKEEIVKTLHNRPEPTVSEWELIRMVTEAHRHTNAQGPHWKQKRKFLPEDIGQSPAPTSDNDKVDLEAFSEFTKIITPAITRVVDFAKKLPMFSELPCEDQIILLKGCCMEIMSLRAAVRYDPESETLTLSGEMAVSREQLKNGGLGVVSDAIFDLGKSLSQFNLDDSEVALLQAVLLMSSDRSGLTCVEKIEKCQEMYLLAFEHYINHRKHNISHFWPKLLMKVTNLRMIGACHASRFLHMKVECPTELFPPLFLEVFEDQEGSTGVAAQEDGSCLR

Row | SMILES | outcome
1 | CC1(C)CCC(=Cc2ccc(Cl)cc2)C1(O)Cn1cncn1 (centres undefined) | inactive
2 | Cc1c(COC(=O)[C@@H]2[C@H](/C=C(\Cl)C(F)(F)F)C2(C)C)cccc1-c1ccccc1 | inactive
3 | COP(=S)(OC)Oc1ccc([N+](=O)[O-])c(C)c1 | inactive

Target: human Thyroid hormone Receptor beta (TRb), THRB (gene 7068) (UniProt P10828)
Assay: ATG_hTRb_XSP1: Attagene TRANS-FACTORIAL Multi-Species (XSP1) HepG2 Assay for human Thyroid hormone Receptor beta (TRb) (AID 2283808)
Procedure: ATG_XSP1_multi-species_TRANS is a cell-based, multiplexed assay created by modifying the existing Attagene TRANS-FACTORIAL system to include a panel of nuclear receptors from some or all the following species: human (Homo sapiens), mouse (Mus musculus), frog (Xenopus laevis), zebrafish (Danio rerio), chicken (Gallus gallus), and turtle (Chrysemys picta). The ECOTOX-FACTORIAL format uses HepG2, a human liver cell line, with measurements taken at 24 hours after chemical dosing in a 24-well plate. Xsp1 included 3 nM 6-alpha-fluorotestosterone to partially stimulate the androgen receptor.ATG_hTRb_XSP1 is one of 29 assay components measured or calculated from the ATG_XSP1_multi-species_TRANS assay. It is designed to make measurements of mRNA induction, a form of inducible reporter, as detected with fluorescence intensity signals by Reverse transcription polymerase chain reaction (RT-PCR) and Capillary electrophoresis technology.The assay endpoint ATG_hTRb_XSP1 was analyzed in the positive analysis fitting direction relative to DMSO as the negative control and baseline of activity. Using a type of inducible reporter, measures of mRNA for gain-of-signal activity can be used to understand the reporter gene at the transcription factor-level as they relate to the gene TR. Furthermore, this assay endpoint can be referred to as a primary readout, because this assay has produced multiple assay endpoints where this one serves a reporter gene function. To generalize the intended target to other relatable targets, this assay endpoint is annotated to the nuclear receptor intended target family, where the subfamily is non-steroidal.
Human liver HepG2 cells are transiently transfected with multiple reporter transcription units (MRTUs) in 6-well plates using FuGene 6 reagent (Roche; 3 ml FuGene/1 mg DNA). The MRTU constructs are regulated by a cis-regulating element (promoter). […] A major difference between the CIS and TRANS system is that in CIS activities of endogenous TFs are measured, whereas the TRANS assay evaluates changes in activities of exogenous, chimeric NR-Gal4 proteins. […] At the end of 24 hour incubation, total RNA was isolated using TriZol reagent (Invitrogen). The isolated RNA is then reverse-transcribed using oligo(dT) primer and Mo-MLV reverse transcriptase (Invitrogen) with DNAse I (Ambion) treatment for 30 min. The one-tenth of the produced cDNA was amplified by PCR using Taq DNA polymerase (Invitrogen) and two reporter sequence-specific primers. The PCR products were fluorescently labeled by primer extension with 6-arboxyfluorescein (6-FAM) 5'-labeled reporter sequence-specific primer (2 min at 95 C, 20 s at 68 C and 10 min at 72 C) and these products were digested with 5U of HpaI (New England Biolabs) for 2h at 37 C. The fragments were purified using Qiaquick PCR columns (Qiagen), analyzed on an ABI 3130xL genetic analyzer (Applied Biosystems) with peak positions identified by using a set of X-rhodamine (ROX)-labeled MapMarker1000 molecular weight standards (BioVentures). The raw capillary electrophoresis data was processed using Attagraph software (Attagene).

human Thyroid hormone Receptor beta (TRb), THRB (gene 7068), sequence (P10828 whole entry, looked up): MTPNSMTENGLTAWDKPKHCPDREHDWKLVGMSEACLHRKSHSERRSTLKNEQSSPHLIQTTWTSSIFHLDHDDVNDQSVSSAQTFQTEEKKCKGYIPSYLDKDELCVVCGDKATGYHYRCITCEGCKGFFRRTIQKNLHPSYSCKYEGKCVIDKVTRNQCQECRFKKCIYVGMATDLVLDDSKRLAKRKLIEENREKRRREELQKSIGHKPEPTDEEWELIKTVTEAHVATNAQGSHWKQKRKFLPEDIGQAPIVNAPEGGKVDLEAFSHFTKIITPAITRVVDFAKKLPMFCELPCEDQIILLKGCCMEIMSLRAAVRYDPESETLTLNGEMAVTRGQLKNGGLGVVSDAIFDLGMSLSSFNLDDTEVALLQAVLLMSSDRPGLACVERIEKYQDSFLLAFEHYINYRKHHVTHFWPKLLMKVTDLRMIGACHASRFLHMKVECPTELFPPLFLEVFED

Row | SMILES | outcome
4 | CC1(C)CCC(=Cc2ccc(Cl)cc2)C1(O)Cn1cncn1 (centres undefined) | inactive
5 | CCN(CC)C(=O)C(C)Oc1cccc2ccccc12 (centres undefined) | inactive
6 | COP(=S)(OC)Oc1ccc([N+](=O)[O-])c(C)c1 | inactive
7 | CC(C)NC(=O)N1CC(=O)N(c2cc(Cl)cc(Cl)c2)C1=O | inactive
8 | CC1(C)C(C=C(Cl)Cl)C1C(=O)OC(C#N)c1cccc(Oc2ccccc2)c1 (centres undefined) | inactive

Target: zebrafish Thyroid Hormone Receptor beta (TRb), thrb (gene 30607) (UniProt Q9PVE4)
Assay: ATG_zfTRb_XSP1: Attagene TRANS-FACTORIAL Multi-Species (XSP1) HepG2 Assay for zebrafish Thyroid Hormone Receptor beta (TRb) (AID 2283809)
In short: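 HepG2 cells transiently transfected with multiplexed GAL4-UAS reporter units expressing chimeric zebrafish TRb–Gal4. Dosed 24 h with 3 nM 6-alpha-fluorotestosterone present; reporter mRNA measured by RT-PCR, HpaI digestion and capillary electrophoresis; gain of signal versus DMSO.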

zebrafish Thyroid Hormone Receptor beta (TRb), thrb (gene 30607), sequence (Q9PVE4 whole entry, looked up): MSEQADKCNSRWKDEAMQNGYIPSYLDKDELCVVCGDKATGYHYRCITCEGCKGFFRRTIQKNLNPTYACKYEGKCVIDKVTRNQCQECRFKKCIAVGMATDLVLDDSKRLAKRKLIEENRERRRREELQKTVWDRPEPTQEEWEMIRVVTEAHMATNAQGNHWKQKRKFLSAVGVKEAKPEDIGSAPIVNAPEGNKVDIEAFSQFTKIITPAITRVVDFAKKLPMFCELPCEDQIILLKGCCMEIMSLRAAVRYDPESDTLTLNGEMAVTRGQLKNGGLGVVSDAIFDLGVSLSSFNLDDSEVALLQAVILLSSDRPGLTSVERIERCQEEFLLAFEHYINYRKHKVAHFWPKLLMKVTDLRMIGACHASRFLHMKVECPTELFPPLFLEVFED

Row | SMILES | outcome
9 | CC1(C)CCC(=Cc2ccc(Cl)cc2)C1(O)Cn1cncn1 (centres undefined) | inactive
10 | CSC(=O)c1c(C(F)F)nc(C(F)(F)F)c(C(=O)SC)c1CC(C)C | inactive
11 | CCN(CC)C(=O)C(C)Oc1cccc2ccccc12 (centres undefined) | inactive
12 | COP(=S)(OC)Oc1ccc([N+](=O)[O-])c(C)c1 | inactive
13 | CC(C)NC(=O)N1CC(=O)N(c2cc(Cl)cc(Cl)c2)C1=O | inactive
14 | CC1(C)C(C=C(Cl)Cl)C1C(=O)OC(C#N)c1cccc(Oc2ccccc2)c1 (centres undefined) | inactive

System: not listed separately
Assay: ATG_XTT_Cytotoxicity_XSP1: Cytotoxicity Assessment in the Attagene TRANS-FACTORIAL Multi-Species (XSP1) HepG2 Assay (AID 2283810)
In short: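 XTT viability readout taken at 24 hours post-dosing in HepG2 liver cells co-treated with 3 nM 6-alpha-fluorotestosterone. Signal loss relative to DMSO controls reflects cytotoxicity.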

Row | SMILES | outcome
15 | CC1(C)CCC(=Cc2ccc(Cl)cc2)C1(O)Cn1cncn1 (centres undefined) | inactive
16 | CSC(=O)c1c(C(F)F)nc(C(F)(F)F)c(C(=O)SC)c1CC(C)C | inactive
17 | CCN(CC)C(=O)C(C)Oc1cccc2ccccc12 (centres undefined) | inactive
18 | COP(=S)(OC)Oc1ccc([N+](=O)[O-])c(C)c1 | inactive
19 | CC(C)NC(=O)N1CC(=O)N(c2cc(Cl)cc(Cl)c2)C1=O | inactive

System: not listed separately
Assay: ATG_M_06_XSP2: Attagene TRANS-FACTORIAL Multi-Species (XSP2) HepG2 Assay for M06 Transcription Factor (Internal Marker) (AID 2283811);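 also: internal background marker reporter mRNA measured by RT-PCR and capillary electrophoresis; hits are increases in signal above the DMSO baseline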
In short: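 HepG2, multiplexed reporter transfection; 24 h dosing; AR stimulated with 3 nM 6-alpha-fluorotestosterone + 1.5 nM norgestrel; RNA → RT-PCR → 6-FAM primer extension → HpaI → CE. Positive direction vs DMSO.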

Row | SMILES | outcome
20 | CCN(CC)C(=O)C(C)Oc1cccc2ccccc12 (centres undefined) | inactive
21 | COP(=S)(OC)SCn1nnc2ccccc2c1=O | inactive
22 | N#Cc1c[nH]cc1-c1cccc2c1OC(F)(F)O2 | inactive
23 | C=C(C)CN(CC)c1c([N+](=O)[O-])cc(C(F)(F)F)cc1[N+](=O)[O-] | inactive
24 | COP(=S)(OC)Oc1ccc([N+](=O)[O-])c(C)c1 | inactive
25 | CC(C)NC(=O)N1CC(=O)N(c2cc(Cl)cc(Cl)c2)C1=O | inactive
26 | CC1(C)C(C=C(Cl)Cl)C1C(=O)OC(C#N)c1cccc(Oc2ccccc2)c1 (centres undefined) | inactive

System: turtle Estrogen Receptor (ERa), gene 101933533
Assay: ATG_trERa_XSP2: Attagene TRANS-FACTORIAL Multi-Species (XSP2) HepG2 Assay for turtle Estrogen Receptor (ERa) (AID 2283812);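 also: human HepG2 liver cells transiently expressing turtle ERa-Gal4 chimeric receptor; actives raise reporter signal above DMSO so AC50 reflects agonist activity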
In short: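 HepG2 cells transiently transfected with GAL4-UAS reporter units expressing turtle ERa-Gal4 chimera. Reporter mRNA measured after 24 h dosing by RT-PCR, fluorescent labelling and capillary electrophoresis; gain of signal fitted versus DMSO.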

Row | SMILES | outcome | AC50
27 | CC1(C)CCC(=Cc2ccc(Cl)cc2)C1(O)Cn1cncn1 (centres undefined) | inactive | 
28 | CSC(=O)c1c(C(F)F)nc(C(F)(F)F)c(C(=O)SC)c1CC(C)C | inactive | 
29 | CCN(CC)C(=O)C(C)Oc1cccc2ccccc12 (centres undefined) |  | 10.5 µM (active)
